Sampled rows, rich in hits. Any-hit rate of the full collection: about 7.9%.
FMDV inh: High Throughput Screening for Foot and Mouth Disease Virus Antivirals. FMDV antiviral cell-based qHTS. Potency, µM (series often up to 57.9 µM), inactives show at the top dose activity change, negative = inhibition, most hits filed as inhibitors. 1.2% of 410,000 active. AID 1159524, 2015; calls by dose curve; tested in HEK293T cells; also: read-out not given here; potency is read from the fitted curve at half-maximal effect; nearly all actives have a fitted effect of over 45% in size
Lassa entry inh: qHTS for Inhibitors of binding or entry into cells for Lassa Virus; Lassa virus pseudotype entry inhibition, cell reporter; Potency, µM (series often up to 37.9 µM), for the others: at the highest dose activity change, negative = inhibition, hits mostly inhibitors; 1.2% of 300,000 active; calls by dose curve; tested in HEK293 cells; also: potency is read from the fitted curve at half-maximal effect; nearly all actives have a fitted effect of over 50% in size
HCMV antiviral: qHTS Assay for inhibitors of the human cytomegalovirus (HCMV) | HFF cells, HCMV-luciferase reporter, 72 h; active compounds read low | activity change, negative = inhibition, % at 57.5 µM | 4.5% of 410,000 active | AID 1259415, 2018; in the data active = activity change below about -60%; inconclusive = no clear call, values can overlap the other calls; inactive = above about -39%
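Cell-based, HFFs, 1000 cells/well, 16 h 37C; cpds in DMSO + HCMV-luc, MOI 1 PFU/cell; 72 h 37C; OneGlo luminescence after 5 min RT; norm. to buffer vs Salinomycin 10uM.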
MARV entry inh: qHTS for inhibitors of binding or entry into cells for Marburg Virus | Marburg virus pseudotyped entry inhibition, cell reporter | Potency, µM (doses to about 37.8 µM), inactives show at the top dose activity change, negative = inhibition, most hits filed as inhibitors | 1.8% of 300,000 active | AID 540276, 2011; calls by dose curve; tested in HEK293 cells; also: potency is read from the fitted curve at half-maximal effect
HCV inhibitor: qHTS Assay for Inhibitors of Hepatitis C Virus (HCV). Huh7.5.1 HCVcc-Cre infection, luciferase reporter, 44 h. Potency, µM (titrated, usually from 41.8 µM), for the others: top-dose activity change, negative = inhibition, actives largely listed as inhibitors. 3.4% of 340,000 active. AID 651820, 2012; active = well fitted inhibition curve with a large enough effect; inconclusive = small, poorly fitted or top-dose-only effect, or another doubt; inactive = no such curve, though single readings can be large or run the other way; also: potency is read from the fitted curve at half-maximal effect
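Seed cells (1,000/well) for 4 h; treat with compound and infect with HCVcc-Cre, moi about 0.5. Incubate 44 h, then detect luciferase activity.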
Numbers without * were called inactive; ? = inconclusive; · = not tested or not shown; + = active, no number; [ ] = dose if it differs, or a comment. % is scaled to controls: 0 for no effect and ±100 for the full control effect.

SMILES | FMDV inh | Lassa entry inh | HCMV antiviral | MARV entry inh | HCV inhibitor
Cc1ccc(S(=O)(=O)N(C)C[C@@H]2Oc3ccc(NS(C)(=O)=O)cc3CC(=O)N([C@H](C)CO)C[C@@H]2C)cc1 | -17% | · | -20 | · | 2.8µM*
O=C(c1ccccc1)C1OC1C(=O)c1ccccc1 (stereo not drawn) | -9% | ? | -11 | 7.9µM* | -24%
Cn1c(=O)c2c(nc(-c3ccc(N(CCCl)CCCl)cc3)n2C)n(C)c1=O | 32µM* | ? | -30 | ? | ?
Cc1ccc(C(=O)NC(=C(Cl)Cl)S(=O)(=O)c2ccc(C)cc2)cc1 | 18µM* | ? | -60* | ? | -18%
O=C(Nc1ccc(Br)cc1Cl)c1ccc(OCC2CCCO2)cc1 (stereo not drawn) | 6% | -27% | -38 | ? | ?
COc1ccc(C(=O)/C=C/c2ccc(O)cc2)cc1 | 30% | · | 33 | · | -27%
CC(C)(C)c1ccc(C(=O)N2CCN(CCNC(=O)C(=O)NCc3ccc(Cl)cc3)CC2)cc1 | -28% | ? | · | ? | 11µM*
COc1ccc(C(=O)NC(=S)NNC(=O)c2ccccc2C)cc1 | -6% | -27% | 15 | -26% | ?
CCc1ccccc1NC(=O)CN(Cc1ccccc1)S(=O)(=O)c1ccc2nc(C)sc2c1 | -23% | 27%[46.1 µM] | -5 | · | ·
CCOC(=O)c1sc(N(Cc2ccccc2)C(=O)CCl)nc1C | ? | 18µM* | -25 | ? | 18µM*
COc1ccccc1NS(=O)(=O)c1cccc(NC(=O)c2sc3ccccc3c2Cl)c1 | 14% | ? | -68* | ? | ?
CC(C)OCCCNC(=O)c1cccc2c1C(=O)c1ccc(Cl)cc1S2(=O)=O | -23% | · | -35 | · | -7%
Cc1ccc(C)c(Cn2c(=O)n(-c3ccc(Cl)cc3)c(=O)c3c4c(sc32)CCC4)c1 | -3% | 1%[46.1 µM] | -7 | -3%[46.1 µM] | ·
CN(C)CCC(=O)N1C/C(=C/c2ccccc2)C(=O)/C(=C\c2ccccc2)C1 | 8.9µM* | ? | -98* | ? | ?
CCOC(=O)c1cc(-c2ccccc2)n(CCC(=O)NCCc2ccccc2)c1C | -10% | 11µM* | -35 | · | ·
COc1ccc(/C=N/Nc2nc(Nc3ccccc3)nc(N3CCCCC3)n2)cc1OC | 14% | 16% | 38 | ? | ?
Cc1ccc(NS(=O)(=O)c2ccc(C(=O)N3CCCCCC3)cc2)cc1 | -23% | ? | -36 | ? | ?
O=C(N/N=C/c1ccc([N+](=O)[O-])cc1)c1cccc2cc[nH]c12 | -4% | 0% | -5 | 13% | 6%
CN(C)c1ccc2nc3ccc(=O)cc-3sc2c1 | 75% | · | -78* | · | ·
COc1ccc(N(CC(O)Cn2c3ccccc3c3ccccc32)S(=O)(=O)c2ccccc2)cc1 (stereo not drawn) | ? | -4% | -78* | ? | ?
CCN(CC(=O)Nc1ccccc1C(F)(F)F)C(=O)c1ccccc1OCc1ccc(F)cc1 | -6% | 2% | -15 | ? | -27%
Cc1cc(C)c(NC(=O)CSc2nc3ccccc3nc2N2CCCCC2)c(C)c1 | 0% | -10%[46.1 µM] | -3 | -15%[46.1 µM] | ·
CCCc1cc(-c2[nH]ncc2-c2ccc(C(=O)OCC)o2)c(O)cc1O | · | -17% | -62* | ? | ?
Cc1cccc(NC(c2cccc(Cl)c2)c2ccc3cccnc3c2O)n1 (stereo not drawn) | -12% | 10µM* | -98* | ? | ·
O=C(Nc1ccc(S(=O)(=O)C(F)F)cc1)c1cccc(S(=O)(=O)N2CCOCC2)c1 | 18µM* | -28% | -18 | ? | ?
CCOc1ccc(CCNC(=O)c2cc(-c3ccccc3)c(N3CCOCC3)s2)cc1OCC | ? | · | -32 | · | ?
Cc1ccccc1NC(=O)Cn1c(=O)oc2cc(Br)ccc21 | -24% | ? | -16 | · | ·
O=S(=O)(c1ccc2ccccc2c1)N(C[C@@H](O)CN1CCOCC1)c1ccccc1 | · | · | · | 19% | ·
CCS(=O)(=O)N1CCCC(C(=O)c2ccc(OC)cc2C)C1 (stereo not drawn) | -13% | ? | -40 | -9%[46.1 µM] | ?
COc1cccc(-c2nc(CS(=O)(=O)CC(=O)Nc3c(C)cccc3C)c(C)o2)c1 | 3% | · | ? | 2% | ?

Compound activity: PubChem, National Center for Advancing Translational Sciences (NCATS)
